Results reported in PubChem BioAssay AID1159580 (chemical genetic matrix, 2015).
Several values for one entry are separate records, joined by “and”; a condition that tells them apart may be missing. Equal values may be shown once. Among all 5,500 compounds or so, about 2,000 (36%) were called active. Inconclusive results (about 18%) are left out. No stated cut-off is given here; in the data, active means normalized growth mostly below about 0.91 (no sharp cut-off); inconclusive means no clear call, values can overlap the other calls; inactive means mostly above about 0.92. The list shows a part of the results.

Experiment: chemical genetic growth profiling, strain panel (AID 1159580);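 further: tested at 20 µM; growth read once vehicle control cultures reached saturation at 30 °C; 1 = growth at the plate median or of vehicle wells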
Conditions: S. cerevisiae deletion strains, growth OD

Measured: normalized growth

CN1CCN(C2=Nc3cc(Cl)ccc3Nc3ccccc32)CC1
inactive: locus YAL013W, strain DEP1, stronger effect = lower value 1.02 | locus YAL021C, strain ccr4, stronger effect = lower value 0.991 | locus YAL026C, strain drs2, stronger effect = lower value 0.953 | locus YAL030W, strain snc1, stronger effect = lower value 1.01 | locus YAL040C, strain CLN3, stronger effect = lower value 1.01 | locus YBL061C, strain skt5, stronger effect = lower value 0.968 | locus YBR009C, strain hhf1, stronger effect = lower value 1.01 | locus YBR021W, strain FUR4, stronger effect = lower value 0.979 | locus YBR023C, strain chs3, stronger effect = lower value 0.987 | locus YBR171W, strain sec66, stronger effect = lower value 0.975 | locus YBR229C, strain ROT2, stronger effect = lower value 1.01 | locus YBR231C, strain swc5, stronger effect = lower value 0.988 | locus YBR279W, strain paf1, stronger effect = lower value 0.983 | locus YCL011C, strain gbp2, stronger effect = lower value 0.984 | locus YCL016C, strain dcc1, stronger effect = lower value 0.954 | locus YCL029C, strain bik1, stronger effect = lower value 1.01 | locus YCL061C, strain MRC1 (second series), stronger effect = lower value 1 | locus YCL061C, strain MRC1, stronger effect = lower value 0.984 | locus YCL069W, strain vba3, stronger effect = lower value 0.981 | locus YCR088W, strain abp1, stronger effect = lower value 0.985 | locus YDL005C, strain med2, stronger effect = lower value 0.984 | locus YDL035C, strain GPR1, stronger effect = lower value 1 | locus YDL040C, strain nat1, stronger effect = lower value 1 | locus YDL074C, strain BRE1, stronger effect = lower value 0.935 | locus YDL101C, strain DUN1, stronger effect = lower value 0.996 | locus YDL134C, strain PPH21, stronger effect = lower value 0.991 | locus YDL185W, strain tfp1, stronger effect = lower value 1.01 | locus YDL192W, strain arf1, stronger effect = lower value 1.02 | locus YDR001C, strain nth1, stronger effect = lower value 0.989 | locus YDR069C, strain doa4, stronger effect = lower value 0.968 | locus YDR101C, strain arx1, stronger effect = lower value 1 | locus YDR150W, strain NUM1, stronger effect = lower value 1.01 and 0.991 | locus YDR159W, strain sac3, stronger effect = lower value 0.948 | locus YDR162C, strain NBP2, stronger effect = lower value 0.97 | locus YDR195W, strain ref2 1.04 | locus YDR297W, strain sur2, stronger effect = lower value 0.976 | locus YDR318W, strain mcm21, stronger effect = lower value 1.02 | locus YDR334W, strain swr1, stronger effect = lower value 0.98 | locus YDR335W, strain msn5, stronger effect = lower value 0.977 | locus YDR363W, strain ESC2, stronger effect = lower value 0.884 | locus YDR388W, stronger effect = lower value 1.02 | locus YDR392W, strain spt3, stronger effect = lower value 0.801 | locus YDR502C, strain sam2, stronger effect = lower value 0.994 | locus YEL003W, strain gim4, stronger effect = lower value 0.987 | locus YEL037C, strain rad23, stronger effect = lower value 0.979 | locus YEL061C, strain CIN8 (second series), stronger effect = lower value 0.977 | locus YEL061C, strain CIN8, stronger effect = lower value 1.05 | locus YER002W, strain NOP16, stronger effect = lower value 0.997 | locus YER015W, strain faa2, stronger effect = lower value 0.991 | locus YER016W, strain bim1, stronger effect = lower value 0.966 | locus YER110C, stronger effect = lower value 1.03 | locus YER111C, strain swi4, stronger effect = lower value 0.975 | locus YER155C, strain BEM2, stronger effect = lower value 1.01 | locus YER167W, strain BCK2, stronger effect = lower value 1 | locus YFR010W, strain ubp6, stronger effect = lower value 1.02 | locus YGL078C, strain dbp3, stronger effect = lower value 1.01 | locus YGL086W, strain mad1, stronger effect = lower value 1.02 | locus YGL167C, strain pmr1, stronger effect = lower value 0.989 | locus YGL173C, strain kem1, stronger effect = lower value 0.98 | locus YGL227W, strain vid30, stronger effect = lower value 0.969 | locus YGL240W, strain doc1, stronger effect = lower value 1.03 | locus YGL248W, strain PDE1, stronger effect = lower value 0.99 | locus YGL253W, strain hxk2, stronger effect = lower value 0.982 | locus YGR078C, strain PAC10, stronger effect = lower value 0.975 and 1.01 | locus YGR135W, strain pre9, stronger effect = lower value 0.987 | locus YGR229C, strain SMI1, stronger effect = lower value 0.948 | locus YGR252W, strain gcn5, stronger effect = lower value 0.994 | locus YHR013C, strain ard1, stronger effect = lower value 0.917 | locus YHR027C, strain rpn1, stronger effect = lower value 0.985 | locus YHR030C, strain SLT2, stronger effect = lower value 1.02 and 1.07 | locus YHR079C, strain IRE1 (second series), stronger effect = lower value 1.03 | locus YHR079C, strain IRE1, stronger effect = lower value 1.03 | locus YHR094C, strain hxt1, stronger effect = lower value 1.02 | locus YHR129C, strain ARP1, stronger effect = lower value 1.01 | locus YHR142W, strain chs7, stronger effect = lower value 0.949 | locus YHR200W, strain rpn10, stronger effect = lower value 1.01 | locus YIL066C, strain RNR3, stronger effect = lower value 1.01 | locus YIL073C, strain SPO22, stronger effect = lower value 1.1 | locus YIL125W, strain kgd1, stronger effect = lower value 1.02 | locus YIR030C, strain dcg1, stronger effect = lower value 1.02 | locus YJL092W, strain hpr5, stronger effect = lower value 0.985 | locus YJL095W, strain BCK1 (second series), stronger effect = lower value 0.991 | locus YJL095W, strain BCK1, stronger effect = lower value 0.945 and 1.05 | locus YJL115W, strain asf1, stronger effect = lower value 0.969 | locus YJL129C, strain trk1, stronger effect = lower value 0.969 | locus YJL134W, strain LCB3, stronger effect = lower value 1.01 | locus YJL154C, strain vps35, stronger effect = lower value 0.981 | locus YJL164C, strain tpk1, stronger effect = lower value 0.999 | locus YJL166W, strain qcr8, stronger effect = lower value 1 | locus YJL168C, strain set2, stronger effect = lower value 1.03 | locus YJL187C, strain SWE1 (second series), stronger effect = lower value 1 | locus YJR043C, strain POL32, stronger effect = lower value 1.02
active: locus YDR137W, strain rgp1, stronger effect = lower value 1.15 [resistant] | locus YER155C, strain BEM2 (second series), stronger effect = lower value 0.802
